Source: PubChem
The list is not random: actives were taken first. Their share in the collection is about 2.8%.
PglD inh: C. jejuni PglD acetyltransferase inhibitors, primary screen, biochemical, DTNB colorimetric, single point; 360,000 tested, 0.098% active; purified PglD enzyme, DTNB colorimetric CoA detection; inhibition, % at 12.5 µM; UDP-N-acetylbacillosamine N-acetyltransferase PglD (Campylobacter jejuni); AID 602405, 2012; in the data active = inhibition above about 16%, passing the limit was not always enough
FGF22 binding: binders of human FGF22 protein, primary screen, FGF22 synaptogenesis inhibitor project, biophysical, thermal shift, single point; recombinant FGF22 thermal shift, SYPRO orange fluorescence; percent of sucrose octasulfate shift, DMSO zero; activity (Tm shift, normalised), % at 9.99 µM; 340,000 tested, 1.5% active; AID 651658, 2012;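 active = mean Tm shift, scaled 0 neutral to 100 positive control, at about 1.3% or above, every replicate too, limit read from the data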
Target sequence (Q9HCT0 whole entry, looked up): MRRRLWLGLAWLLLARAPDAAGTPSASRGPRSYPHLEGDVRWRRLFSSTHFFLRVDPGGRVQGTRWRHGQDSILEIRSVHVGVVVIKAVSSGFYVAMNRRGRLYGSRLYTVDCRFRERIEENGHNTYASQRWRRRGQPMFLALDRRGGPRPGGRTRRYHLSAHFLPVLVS
PvdQ acylase: P. aeruginosa PvdQ acylase inhibitors, primary screen, biochemical, fluorescence, plate reader and imaging, single point | PvdQ acylase [Pseudomonas aeruginosa LESB58] | 340,000 tested, 0.063% active | purified PvdQ acylase | inhibition, % at 10 µM; in the data active = inhibition above about 30%, passing the limit was not always enough;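 note: 0% = vehicle neutral wells and 100% = reference inhibitor wells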
CDK5 inh: inhibitors of human CDK5/p35 kinase, primary screen, biochemical, single concentration; Recombinant CDK5/p35, ADP-Glo luminescence, 60 min; Cyclin-dependent kinase 5 (Homo sapiens) + Cyclin-dependent kinase 5 activator 1 (Homo …; inhibition, % at 10 µM; 330,000 tested, 0.01% active;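 active = highest replicate inhibition of at least 50% and at least 75% of replicates reaching 50%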;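 note: plate controls were DMSO neutral control for no effect and GW8510 at 10 µM for full effect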
SIRT5 inh: SIRT5 desuccinylase inhibitors, primary screen, biochemical, fluorescence imaging, single point, set 5; NAD-dependent protein deacylase sirtuin-5, mitochondrial (Homo sapiens), Q9NXA8; Purified SirT5, succinyl-peptide AMC, trypsin-coupled fluorescence; inhibition, % at 15 µM; 330,000 tested, 1.1% active; AID 652115, 2013; in the data active = inhibition above about 15%
dFosB act: activators of delta FosB homodimer, primary screen, biochemical, fluorescence polarization, TAMRA-CDK5 oligo, single point. Protein FosB (Mus musculus), P13346. purified delta FosB; percent of positive-control signal above neutral wells. AID 493131, 2011. activation, % at 25 µM. 340,000 tested, 0.99% active;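 active = mean activation above about 17%, with every replicate also reaching it, limit read from the data, passing the limit was not always enough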
Target sequence (P13346 whole entry, looked up): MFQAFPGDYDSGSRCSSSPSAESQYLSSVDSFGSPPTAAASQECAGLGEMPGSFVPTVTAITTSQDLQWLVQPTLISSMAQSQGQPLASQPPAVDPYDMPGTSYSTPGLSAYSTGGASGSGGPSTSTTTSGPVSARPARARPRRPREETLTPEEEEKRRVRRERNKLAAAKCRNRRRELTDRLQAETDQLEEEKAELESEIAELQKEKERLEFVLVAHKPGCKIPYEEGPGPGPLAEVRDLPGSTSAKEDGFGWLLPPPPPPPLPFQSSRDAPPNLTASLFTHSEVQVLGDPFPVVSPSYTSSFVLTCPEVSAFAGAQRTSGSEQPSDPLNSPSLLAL
Starred values were filed as active, the others as inactive.

Screening O=C(O)c1ccc(NC(=O)C(c2ccccc2)c2ccccc2)cc1 returned PglD inh -1, FGF22 binding 0, PvdQ acylase -16, CDK5 inh -1, SIRT5 inh -2 and dFosB act -4.
`CC(=O)c1ccc(N2CCN(C(=O)CCCn3c(=O)[nH]c4ccccc4c3=O)CC2)cc1` gave FGF22 binding 43*, PvdQ acylase -12, CDK5 inh -1, SIRT5 inh -1 and dFosB act -3.
`Cc1cccn2c(=O)c(C=O)c(Cl)nc12` gave FGF22 binding 0, PvdQ acylase -12, CDK5 inh 2, SIRT5 inh -2 and dFosB act 1.
For Cc1ccc(OCC(=O)NNC(=O)c2ccc(NC(=O)C3CC3)cc2)c(C)c1 the results were PglD inh -1, FGF22 binding 0, PvdQ acylase -8, CDK5 inh -3, SIRT5 inh -4 and dFosB act 34*.
`C/C=C/c1ccc([C@@H]2[C@@H](CO)N(C(=O)c3cnccn3)C23CN(C(=O)CC)C3)cc1` gave FGF22 binding 0 and SIRT5 inh -2.
`C=CCn1c(O)c(/C=C2\C=NN=C2c2ccccc2)sc1=S` gave FGF22 binding 0, PvdQ acylase -22, CDK5 inh -2, SIRT5 inh 18* and dFosB act 10.
`CCOc1[nH]n(-c2ccccc2)c(=O)c1C=Nc1ccccc1` gave PglD inh -7, FGF22 binding 42, PvdQ acylase -8, CDK5 inh -1, SIRT5 inh 1 and dFosB act -2.
For O=C(C[C@@H]1CC[C@H](NC(=O)c2ccc3c(c2)OCO3)[C@@H](CO)O1)NCc1ccc(Cl)cc1 the results were PglD inh -3, FGF22 binding 0 and SIRT5 inh 1.
C[C@@H]1CN([C@H](C)CO)C(=O)c2cc(NS(=O)(=O)c3ccccc3)ccc2O[C@H]1CN(C)Cc1ccc(-c2ccccc2)cc1 was read as PglD inh -2, FGF22 binding 0 and SIRT5 inh 16*.
For O=[N+]([O-])c1ccc(-c2cccnc2)cc1 the results were PglD inh 3, FGF22 binding 0, PvdQ acylase 49*, CDK5 inh -2, SIRT5 inh -1 and dFosB act 1.
For CN1CCN(CCOCCOc2ccc(Br)cc2Cl)CC1 the results were PglD inh -1, FGF22 binding 0, PvdQ acylase -7, CDK5 inh -4, SIRT5 inh -3 and dFosB act 5.
Screening Cn1cnc(CCNC(=O)C[C@@H]2CC[C@H]3[C@@H](COC[C@H](O)CN3C(=O)Nc3ccccc3)O2)c1 returned PglD inh 0, FGF22 binding 0 and SIRT5 inh -2.
CCC1C(c2ccccc2)N(C)C(c2ccccc2)CC1(O)c1ccccc1 (configuration not stated) was read as FGF22 binding 44*, PvdQ acylase -2, CDK5 inh 0, SIRT5 inh -1 and dFosB act 7.
C[C@@H]1CN([C@@H](C)CO)C(=O)c2cc(NC(=O)C3CC3)ccc2O[C@@H]1CN(C)S(=O)(=O)c1cn(C)cn1 was read as PglD inh 6, FGF22 binding 0 and SIRT5 inh 25*.
Screening O=C(C[C@@H]1CC[C@H]2[C@@H](COC[C@@H](O)CN2S(=O)(=O)c2ccc(Cl)cc2)O1)N[C@@H]1CCN(Cc2ccccc2)C1 returned PglD inh 1, FGF22 binding 0 and SIRT5 inh -5.
`CCCN(C)C[C@H]1OCc2cnnn2CCCC(=O)N([C@@H](C)CO)C[C@H]1C` gave PglD inh -2, FGF22 binding 0 and SIRT5 inh 2.
For CN1c2ccccc2Oc2nnc(N3CCN(Cc4ccccc4)CC3)cc21 the results were PglD inh -1, FGF22 binding 43*, PvdQ acylase -5, CDK5 inh 0 and dFosB act -2.
For C[C@@H]1CCCCO[C@H](CN(C)C(=O)Nc2ccc(F)cc2)[C@H](C)CN([C@H](C)CO)C(=O)c2cc(NC(=O)C3CCCCC3)ccc2O1 the results were PglD inh 1, FGF22 binding -1 and SIRT5 inh 8.
Screening O=C(CC(=O)N/N=C/c1ccc(Cl)cc1Cl)NCc1ccccc1 returned PglD inh 0, PvdQ acylase -10, CDK5 inh 1, SIRT5 inh -1 and dFosB act -7.
For CCC(=O)N(c1ccc(C(=O)O)cc1)c1nc(-c2ccc(OC)cc2)c(C)s1 the results were FGF22 binding 44*, PvdQ acylase -8, CDK5 inh -2 and dFosB act -2.
`Cc1noc(C)c1S(=O)(=O)Nc1ccc2c(c1)C(=O)N([C@H](C)CO)C[C@H](C)[C@@H](CN(C)Cc1ccc(C(=O)Nc3ccccc3N)cc1)O2` gave FGF22 binding 0 and SIRT5 inh 5.
For O=C(Cc1ccccc1)N/N=C/c1cc(Br)cc(Br)c1O the results were PglD inh 9, FGF22 binding 0, PvdQ acylase 10, CDK5 inh 3, SIRT5 inh 0 and dFosB act 39*.
For O=C(c1cc(-c2cccc(Cl)c2)on1)N1CCOCC1 the results were PglD inh 3, FGF22 binding 0, PvdQ acylase 9, CDK5 inh 3, SIRT5 inh -5 and dFosB act -1.
`O=C(C[C@@H]1CC[C@H]2[C@@H](COC[C@@H](O)CN2CCc2ccccc2)O1)NCc1ccc(F)cc1` gave PglD inh 5 and SIRT5 inh -5.
For CC(=O)Nc1ccc(NC(=O)C(c2ccccc2)c2ccccc2)cc1 the results were PglD inh -2, FGF22 binding 0, PvdQ acylase -12, CDK5 inh 0, SIRT5 inh 1 and dFosB act -1.
Screening CC(C)NC(=O)N[C@@H]1CC[C@H](CCNS(=O)(=O)Cc2ccccc2)O[C@@H]1CO returned PglD inh -1, FGF22 binding 0 and SIRT5 inh -1.
